ABHD5-PLIN5 inh = ABHD5-PLIN5 interaction inhibitors, primary screen, cell lysate, split luciferase complementation, luminescence. Perilipin-5 (Homo sapiens) + 1-acylglycerol-3-phosphate O-acyltransferase ABHD5 (Homo …. Split G. princeps luciferase complementation, 4 h. inhibition, % at 4 µM. 0.78% of 360,000 active;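 active = inhibition above the mean inhibition across every tested compound plus 3 SD, cut at about 22% in these data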;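 note: 0% = DMSO only wells and the 100% control is not disclosed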
TLR9-MyD88 inh = inhibitors of TLR9-MyD88 association in cells, primary screen, cell-based, CHO, BLA complementation, fluorescence. inhibition, % at 4.98 µM. 0.21% of 340,000 active. CCF4 FRET ratio. Toll-like receptor 9 (Homo sapiens) + Myeloid differentiation primary response protein …;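 active = inhibition above the mean over all tested compounds plus 3 SD, cut at about 21% in these data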;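 note: 0% = DMSO only wells and 100% = clavulanate BLA inhibitor control wells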
rCAG binder = binders of r(CAG) RNA repeats, primary screen, biochemical, fluorescence. r(CAG) RNA repeat, TO-PRO-1 dye displacement fluorescence. inhibition, % at 3 µM. 1.3% of 370,000 active. AID 651821, 2012;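 active = inhibition above the plate cutoff, the mean of all test compounds on that plate plus 3 SD, cut at about 35% in these data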;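 note: 0% = DMSO alone and 100% = 100 µM mitoxantrone as full dye displacement; higher means more dye released from RNA so lower well fluorescence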
TLR4-MyD88 BLA = inhibitors of TLR4-MyD88 association in cells, primary screen, cell-based, HeLa CL3-4, BLA complementation, FRET ratio. HeLa CL3-4 TLR4/MyD88 BLA complementation. inhibition, % at 8.4 µM. 0.18% of 200,000 active. AID 861, 2007; in the data active = inhibition above about 25%;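 note: 0% = vehicle and 100% = reference inhibitor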
PRMT1 inh = PRMT1 methyltransferase inhibitors, primary screen, biochemical, fluorescence polarization | Protein arginine N-methyltransferase 1 (Homo sapiens), Q99873 | recombinant PRMT1, activity-based probe fluorescence polarization | inhibition, % at 2.79 µM | 1.3% of 370,000 active;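 active = inhibition above about 21% made by adding two undisclosed values, limit read from the data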
Target sequence (Q99873 whole entry, looked up): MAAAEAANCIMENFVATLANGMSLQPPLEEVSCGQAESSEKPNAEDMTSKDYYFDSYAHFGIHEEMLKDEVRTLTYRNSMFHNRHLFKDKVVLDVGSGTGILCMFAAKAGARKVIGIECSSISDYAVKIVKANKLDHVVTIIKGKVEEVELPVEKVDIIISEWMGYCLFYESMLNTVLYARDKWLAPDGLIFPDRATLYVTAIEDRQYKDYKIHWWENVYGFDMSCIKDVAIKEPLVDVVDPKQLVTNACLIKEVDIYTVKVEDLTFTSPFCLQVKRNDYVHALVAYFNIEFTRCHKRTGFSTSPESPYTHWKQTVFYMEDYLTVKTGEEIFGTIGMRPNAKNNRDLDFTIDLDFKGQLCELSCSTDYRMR
NOD2-RIPK2 inh = NOD2-RIPK2 binding disruptors in cells, primary screen, fluorescence, CHO cells, BLA complementation. Receptor-interacting serine/threonine-protein kinase 2 (Homo sapiens), O43353. CCF4 ratio. inhibition, % at 4.98 µM. 0.38% of 360,000 active; in the data active = inhibition above about 21%;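 note: 0% = vehicle only and 100% = reference blocker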
rCAG bind conf = small molecules binding CAG repeat RNA – biochemical, fluorescence, confirmation; shares compounds with rCAG binder; inhibition, % at 3 µM; AID 652065, 2013; 70% of 4,300 active; r(CAG) RNA repeat, TO-PRO-1 dye displacement fluorescence;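 active = inhibition above a per-plate cutoff, the mean inhibition of sample wells plus 3 SD, cut at about 35% in these data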;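 note: loss of TO-PRO-1 fluorescence as compound displaces dye from 1x1 AA loop RNA; 0% = DMSO only wells and 100% = 100 µM mitoxantrone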
dCAG dye counter = displacement of TO-PRO-1 from CAG DNA duplex, counter-screen for rCAG RNA repeat binder project, biochemical, fluorescence, TO-PRO-1 dye, d(CAG) DNA oligo; shares compounds with rCAG binder; d(CAG) DNA oligo TO-PRO-1 dye displacement; inhibition, % at 3 µM; 94% of 4,300 active; AID 652068, 2013;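 active = inhibition above its plate's cutoff, the mean test-well inhibition plus 3 SD, cut at about 4.8% in these data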;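 note: 0% = DNA dye mix with DMSO and 100% = 100 µM mitoxantrone; hits displace the dye from DNA and so lower well fluorescence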
dCAG dye DR = inhibitors of DNA CAG/GTC TO-PRO-1 complex, dose response, counter-screen for rCAG RNA repeat binder project, biochemical, fluorescence, TO-PRO-1 dye; shares compounds with rCAG binder; DNA CAG/GTC duplex TO-PRO-1 dye displacement fluorescence; IC50, µM; 20% of 250 active; AID 686960, 2013; in the data active = IC50 below about 10 µM
* hit, by the source's call. This is a sample that favours compounds with a hit; in the whole collection about 3.3% have one here.

For COc1ccc(NS(=O)(=O)c2ccc(NC(=S)NC(=O)/C=C/c3ccccc3)cc2)nn1 the results were ABHD5-PLIN5 inh 3.3, TLR9-MyD88 inh -6.0, rCAG binder 40.5*, TLR4-MyD88 BLA -8.7, PRMT1 inh -2.0, NOD2-RIPK2 inh -6.2, rCAG bind conf 50.5* and dCAG dye counter 16.6*.
`CCc1nnn2c1Cn1c3ccccc3c(=O)n1[C@@H](C)C2` gave rCAG binder 3.6 and PRMT1 inh 0.9.
For CCOC(=O)c1c(NC(=O)C2C3C=CC(C3)C2(C)C(=O)O)sc2c1CCCC2 (stereo not given) the results were ABHD5-PLIN5 inh -3.5, TLR9-MyD88 inh -13.1, rCAG binder 43.3*, TLR4-MyD88 BLA 6.3, PRMT1 inh -0.5, NOD2-RIPK2 inh -5.6, rCAG bind conf 46.2* and dCAG dye counter 15.1*.
Screening CN(C)c1ccc(/C=C(/NC(=O)c2ccccc2)C(=O)N/N=C/c2ccc([N+](=O)[O-])c(O)c2)cc1 returned ABHD5-PLIN5 inh 4.4, TLR9-MyD88 inh 3.5, rCAG binder 67.0*, TLR4-MyD88 BLA 13.1, PRMT1 inh 6.8, NOD2-RIPK2 inh -14.2, rCAG bind conf 61.8* and dCAG dye counter 26.3*.
Screening Nc1[nH]n2c(=O)cc(-c3ccccc3)nc2c1N=Nc1ccccc1 returned ABHD5-PLIN5 inh -8.7, TLR9-MyD88 inh 6.3, rCAG binder 12.9, TLR4-MyD88 BLA 10.7, PRMT1 inh 0.5 and NOD2-RIPK2 inh -6.5.
Screening O=c1cc(CSc2ccc(Cl)cc2)[nH]c2[nH]n(-c3ccccc3)c(=O)c12 returned ABHD5-PLIN5 inh 1.3, TLR9-MyD88 inh -1.3, rCAG binder 55.5*, PRMT1 inh 24.2*, NOD2-RIPK2 inh -1.7, rCAG bind conf 35.8* and dCAG dye counter 12.9*.
For CCOC(=O)N1C(=O)NC(=O)C1c1ccc(OC)cc1 (stereo not given) the results were ABHD5-PLIN5 inh 3.7, TLR9-MyD88 inh -4.2, rCAG binder 0.4, PRMT1 inh -4.0 and NOD2-RIPK2 inh -5.0.
For Cc1ccc(-n2c(SC/C=C/c3ccccc3)nnc2-c2ccco2)cc1 the results were rCAG binder -0.4 and PRMT1 inh -2.3.
`Clc1ccccc1N1CCN(C2=Nc3ccccc3Sc3ccccc32)CC1` gave rCAG binder 7.9 and PRMT1 inh 10.0.
For O=S(=O)(Nc1ncnc2sc3c(c12)CCC3)c1ccc2ccccc2c1 the results were ABHD5-PLIN5 inh 4.5, TLR9-MyD88 inh 0.5, rCAG binder 68.8*, TLR4-MyD88 BLA -3.3, PRMT1 inh 1.1, NOD2-RIPK2 inh 2.6, rCAG bind conf 56.4* and dCAG dye counter 21.1*.
`C#CCNCCS(=O)(=O)N(Cc1ccc(Br)cc1)[C@@H](CC(C)C)C(=O)O` gave ABHD5-PLIN5 inh 0.9, TLR9-MyD88 inh -2.5, rCAG binder 29.9, PRMT1 inh 4.5 and NOD2-RIPK2 inh -3.6.
COc1ccc(S(=O)(=O)Nc2ccc3c(c2)C(=O)N([C@H](C)CO)C[C@H](C)[C@@H](CN(C)S(=O)(=O)c2cn(C)cn2)OCCCC[C@H](C)O3)cc1 was read as ABHD5-PLIN5 inh -1.6, TLR9-MyD88 inh -0.8, rCAG binder 4.1, PRMT1 inh -3.2 and NOD2-RIPK2 inh -1.1.
For Cc1ccc(NC(=O)c2ccc3c(c2)C(=O)N(Cc2cccnc2)C3=O)c(C)c1 the results were ABHD5-PLIN5 inh -2.5, TLR9-MyD88 inh 2.4, rCAG binder -0.4, TLR4-MyD88 BLA -14.9, PRMT1 inh -4.1 and NOD2-RIPK2 inh -3.7.
CC1=Nc2ccccc2/C1=C\c1nc(-c2ccccc2)oc1O was read as ABHD5-PLIN5 inh 12.6, TLR9-MyD88 inh 4.8, rCAG binder 60.2*, TLR4-MyD88 BLA -1.1, PRMT1 inh -3.3, NOD2-RIPK2 inh 10.9, rCAG bind conf 37.0* and dCAG dye counter 16.6*.
For C#CCCC(=O)O[C@H]1CCC[C@@]2(C(=O)N(Cc3ccccc3)c3ccccc32)[C@H]1NC(=O)CCc1ccccc1 the results were rCAG binder 2.7 and PRMT1 inh 3.3.
For O=C(O)CN1C(=O)/C(=C\c2ccccc2OCc2ccccc2)SC1=S the results were ABHD5-PLIN5 inh -0.1, TLR9-MyD88 inh -3.4, rCAG binder 72.6*, PRMT1 inh 11.4, NOD2-RIPK2 inh -6.3, rCAG bind conf 73.4*, dCAG dye counter 33.2* and dCAG dye DR inactive.
`COc1ccc(C(=O)N2C(=S)NC(=O)/C2=C\c2ccc(C)cc2)cc1` gave ABHD5-PLIN5 inh -3.7, TLR9-MyD88 inh 9.3, rCAG binder 64.2*, TLR4-MyD88 BLA -7.7, PRMT1 inh -4.1, NOD2-RIPK2 inh -5.3, rCAG bind conf 66.3* and dCAG dye counter 31.4*.
For COc1ccc(-c2csc(C(C#N)=C(O)CSc3nccn3C)n2)cc1OC the results were ABHD5-PLIN5 inh 5.3, TLR9-MyD88 inh 0.8, rCAG binder 54.4*, PRMT1 inh 5.1, NOD2-RIPK2 inh -17.2, rCAG bind conf 23.3 and dCAG dye counter 7.2*.
For NC(c1ccncc1)c1ccc(Cl)cc1 (stereo not given) the results were ABHD5-PLIN5 inh 6.8, TLR9-MyD88 inh -10.1, rCAG binder -0.9, PRMT1 inh 0.4 and NOD2-RIPK2 inh -6.5.

Bioassay records deposited in PubChem by The Scripps Research Institute Molecular Screening Center.
